Only a selection was taken, and hits are over-represented in it overall.
CapD inh = blocks the Bacillus anthracis CapD enzyme; z-score (concentration not given with the values); AID 492967; purified CapD enzyme, fluorescence intensity read-out; stronger effect = lower value; actives 0.23% (n = 140,000); in the data active = z-score mostly below about -2.9, no sharp cut-off; inactive = mostly above about -1.9
Each line names hits and unclear results; the compound was inactive in the other large screens.

O=C(N/N=C/c1ccc(Br)cc1)c1ccc([N+](=O)[O-])o1	none
O=C(CN1C(=O)COc2ccccc21)Nc1ccc(Cl)cc1	none
C=C1SC(Nc2ccc(S(=O)(=O)N3CCCCC3)cc2)=NC12CCCCC2	none
COc1cccc(/C=C2/CCC/C(=C\c3cccc(OC)c3OC)C2=O)c1OC	none
CCOC(=O)c1c(NC(=O)c2ccc(Cl)c([N+](=O)[O-])c2)sc(C(=O)Nc2cccc(Cl)c2C)c1C	none
CS(=O)(=O)C1=NN2C(=N)/C(=C\c3ccco3)C(=O)N=C2S1	none
CCSc1n[nH]c(-c2ccc(Cl)cc2)n1	none
CC1=NN(c2ccccc2)C(=O)/C1=C/c1cn(CC(O)CN2CCCCC2)c2ccccc12 (centres undefined)	CapD inh -4.8
O=C(O)CN1C(=O)COc2ccccc21	none
NS(=O)(=O)c1ccc(N2C(=O)/C(=C\C=C\c3ccccc3)SC2=S)cc1	none
O=C(ON1C(=O)CCC1=O)c1ccc(Br)o1	CapD inh -5.7
CN(C)c1ccc(-c2[nH]c(=S)[nH]c(=O)c2C#N)cc1	none
CSc1sc(C(=O)/C=C/N(C)C)c(-c2cccs2)c1C#N	none
O=C(N/N=C/c1ccccc1C(=O)O)c1ccc([N+](=O)[O-])o1	none
COc1ccc(/C=N/NC(=O)Cc2csc(-c3ccccc3)n2)c(OC)c1C	none
CN(C)C(=O)c1cccc2c1NC(c1ccc(Br)cc1)C1CC=CC21 (centres undefined)	none
COC(=O)C(C(=O)OC)C(Nc1ccccc1)c1ccccc1 (centres undefined)	CapD inh -7.1
COc1ccc(N2C(=O)CCC(C(=O)N3CCCCC3)C2c2ccc(OC)c(OC)c2)cc1 (centres undefined)	none
Cc1c(C#N)sc2ccccc12	none
COc1c(C#N)sc2ccccc12	none
Cc1ccc(/C(N)=N/OC(=O)Oc2ccccc2)cc1	none
Cc1ccc2cc(NC(=O)C3CC(=O)N(Cc4ccco4)C3)ccc2n1 (centres undefined)	none
CCCN1C(=O)c2ccccc2C(C(=O)O)C1c1ccc(OC)cc1 (centres undefined)	none
ClCCOc1ccc(Br)cc1OCCCl	none
CCOc1ccc(-c2cc(CCCC(=O)Nc3ccc(CC)cc3)no2)cc1	none
N#Cc1ccc(COC(=O)N2CCN(C(=O)OCc3ccccc3)CC2)cc1	none
COc1ccccc1C(=O)ON1C(=O)CCC1=O	CapD inh -5.52
O=c1c2ccc(N/N=C/c3c4ccccc4cc4ccccc34)c3cccc(c32)c2nc3ccccc3n12	none
CCOC(=O)CC(=O)c1ccc([N+](=O)[O-])cc1	none
CN(C(=O)c1cc2sccc2s1)c1ccccc1	none
O=C(C1Cc2c(ccc3ccccc23)O1)N1CCN(c2ccccc2)CC1 (centres undefined)	none
CN(C)S(=O)(=O)c1ccc(C(=O)NCCn2ccc3ccccc32)cc1	none
CN(C)/C=C/C(=O)c1cccs1	CapD inh -4.9
CC1CN(C(=O)c2cccc(Cl)c2)CC(C)O1 (centres undefined)	none
N#C/C(=C\Nc1ccc(C(N)=O)cc1)c1nc(-c2ccccc2)cs1	none
COc1ccc(N(C(=O)c2ccncc2)S(=O)(=O)c2ccc(OC)c(OC)c2)cc1	CapD inh -5.6
CCOc1ccc(CCNC(=O)c2cn(CC)c3nc(C)ccc3c2=O)cc1OCC	none
Cc1c(C(=O)/C=C/N(C)C)nnn1-c1ccc(F)c(Cl)c1	none
O=C(O)c1ccc(C(=O)O)c2c(-c3ccc4c(=O)n5c6ccccc6nc5c5ccc(C(=O)O)c3c45)ccc(C(=O)O)c12	CapD inh -8.43
Cc1c(C(=O)/C=C/N(C)C)nnn1-c1ccc(Cl)c(Cl)c1	none
c1ccc(N2CCN(c3c4c(nc5nncn35)CCC4)CC2)cc1	none
N#C/C(=C\C=C\c1ccco1)c1nc(-c2ccccc2)cs1	CapD inh -4.27
CCOC(CCNC(=O)c1ccc2c(=O)n(Cc3ccc4c(c3)OCO4)c(=S)[nH]c2c1)OCC	none
COc1ccc(CN2CCCCCC2)cc1	none
Cc1cc(/C=C2\C(=O)NC(=S)N(c3cccc(Cl)c3)C2=O)c(C)n1-c1cc(C(=O)O)cc(C(=O)O)c1	CapD inh -5.9
CS(=O)(=O)c1cc(C#N)c(N2CCN(C(=O)Nc3cccc(C(F)(F)F)c3)CC2)nc1-c1ccccc1	none
COC(=O)c1ccc(Br)o1	none
CS(=O)(=O)N1CCCC(C(=O)NCCCN2CCCCC2)C1 (centres undefined)	none
Fc1ccccc1C1N(Cc2ccccc2)CCCN1Cc1ccccc1	none
NC1=[N+](c2ccccc2)Cc2ccccc21	none
Cc1cc(=O)oc(C)c1C(=O)NCc1c(F)cc(F)cc1F	CapD inh -5.93
CC(=O)C1=NN(c2ccc(Cl)cc2)C2(S1)SC(c1ccc(C)cc1)(c1ccc(C)cc1)c1ccccc12 (centres undefined)	none
CSC(=CC(=O)c1ccccc1F)SC	CapD inh -4.11
Cc1cc(=O)n(CCc2ccccc2)c(O)c1C#N	none
COc1cc2[nH]c(=O)n(CCC(=O)N3CCN(c4cccc(C(F)(F)F)c4)CC3)c(=O)c2cc1OC	none
COc1ccc(C2CCCCC2)cc1	none
COc1ccc(OC)c(NC(=O)c2cnn3c(C(F)(F)F)cc(-c4ccc(OC)c(OC)c4)nc23)c1	none
COc1ccc(CCNC(=O)c2c(C)cc(=O)oc2C)cc1OC	none
CC(=O)c1ccc(N2CCN(C(=O)CCCn3c(=S)[nH]c4ccc(Br)cc4c3=O)CC2)cc1	none
CCOC(=O)c1coc2c(F)c(F)c(F)cc2c1=O	CapD inh -11.5
COC(=O)CN1C(=S)N(C)C(=O)/C1=C/c1ccco1	CapD inh -4.1
CC1=NN(c2ccc(Cl)c(C(=O)O)c2)C(=O)/C1=C/c1cn(Cc2ccccc2)c2ccccc12	none
COc1cccc(/C=C2/CC(C(C)(C)C)C/C(=C\c3cccc(OC)c3OC)C2=O)c1OC (centres undefined)	CapD inh -9.16
CC1CCN(c2cc(N(C)CCO)c([N+](=O)[O-])c3nonc23)CC1	none
CCc1ccc(N2C(=O)c3sc4nnc(C)c(=O)n4c3C2=O)cc1	CapD inh -2.12
COC(=O)C(C)OC(=O)c1ccc(Oc2nc(N(C)C)nc(N(C)C)n2)cc1 (centres undefined)	none
CCN(CC)c1c2c(nc3nncn13)CCC2	none
CC1Cc2ccccc2N1S(=O)(=O)c1ccccc1 (centres undefined)	none
C/C(=N\O)c1ccc2c(c1)CCO2	none
COc1cc(NC(=O)CN2C(=O)c3ccccc3C2=O)c(OC)cc1Cl	none
CCCCc1ccccc1NC(=O)NCCC	none
CN(C)/C=C/C(=N)SCc1c(F)cccc1Cl	CapD inh -3.79
COC(=O)CCSC1CC(=O)N(c2ccccc2)C1=O (centres undefined)	none
CCCCCCCCOc1ccc(-c2ccc(-c3ncc(CCCCCCCC)cn3)cc2)cc1	none
CN1/C(=C/C(=O)CSC2CCCC2)C(C)(C)c2ccccc21	none
COc1ccc(-n2c(C)c3c(C)nnc(C)c3c2C)cc1	none
CC1Cc2ccccc2N1C1=CC(=O)CCC1 (centres undefined)	CapD inh -5.7
O=C(c1cccs1)N1CCSC1=S	CapD inh -4.8
NS(=O)(=O)c1ccc(CCNC(=O)CSc2nc(NC3CCCCC3)c3ccccc3n2)cc1	none
COC(=O)c1ccc([C@@H]2Nc3c(C)cccc3[C@@H]3C=CC[C@@H]32)cc1	none
Cc1ccc(N2C(=O)NC(=O)/C(=C\c3cc(C)n(-c4cc(C(=O)O)cc(C(=O)O)c4)c3C)C2=O)cc1	none
COc1ccc(C(C2=C(O)CC(C)(C)CC2=O)C2C(=O)CC(C)(C)CC2=O)cc1OC (centres undefined)	none
COc1cc(C2Nc3cc(C)ccc3NC3=C2C(=O)CC(c2ccccc2)C3)cc(OC)c1OC (centres undefined)	none
COc1ccc(S(=O)(=O)N(C)c2ccc(C(N)=O)cc2)cc1OC	none
CCn1c(C(=O)N2CCC(C(=O)NC3CCCCCC3)CC2)cc2sccc21	none
CC(C)(C)NC(=O)c1ccc2c(c1)C(=O)N(Cc1ccco1)C2=O	none
CN(C)/C=C/C=C/c1cc(=O)cc(/C=C/C=C/N(C)C)o1	CapD inh -15
CCOC(=O)c1c[nH]c2c(F)ccc(F)c2c1=O	none
COc1ccc(N(CC(=O)Nc2ccc(Br)cc2)S(=O)(=O)c2ccccc2)c(OC)c1	none
O=c1[nH]c2c(s1)C(c1ccccc1)C1C3CCC(C3)C1S2 (centres undefined)	none
NCCSc1sc(=S)sc1SCCN	none
CCOC(=O)C1=C(N)n2c(s/c(=C/c3ccco3)c2=O)=C(C(=O)OCC)C1c1ccco1 (centres undefined)	CapD inh -4.2
O=C(NCCSCc1ccco1)C1CC1	none

Screens as filed in PubChem.
